Measured values published in PubChem BioAssay AID1159580 (chemical genetic matrix, 2015).
Out of some 5,500 compounds screened, about 2,000 (36%) were called active. Not shown: some 18% with an inconclusive outcome. Cut-off read from the data, not from the text of the source: active = normalized growth mostly below about 0.91 (no sharp cut-off); inconclusive = no clear call, values can overlap the other calls; inactive = mostly above about 0.92. The list shows a part of the results.

Assay: chemical genetic growth profiling, strain panel (AID 1159580);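 note: tested at 20 µM; growth read once vehicle control cultures reached saturation at 30 °C; 1 = growth at the plate median or of vehicle wells; lower values mean less growth of the strain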
Details: S. cerevisiae deletion strains, growth OD

Measured: normalized growth

CC(N)(C(=O)O)c1ccc(C(=O)O)cc1 (stereo not drawn)
inactive: locus YAL013W, strain DEP1, stronger effect = lower value 1.01 | locus YCL061C, strain MRC1 (second series), stronger effect = lower value 1.01 | locus YDR150W, strain NUM1, stronger effect = lower value 0.998 | locus YDR363W, strain ESC2, stronger effect = lower value 1.03 | locus YER002W, strain NOP16, stronger effect = lower value 0.995 | locus YGR229C, strain SMI1, stronger effect = lower value 1.01 | locus YMR263W, strain SAP30, stronger effect = lower value 0.996 | locus YMR307W, strain GAS1, stronger effect = lower value 1 | locus YNL175C, strain NOP13, stronger effect = lower value 1 | locus YNL197C, strain WHI3, stronger effect = lower value 1.02 | locus YNL224C, strain SQS1, stronger effect = lower value 1 | locus YOR083W, strain WHI5 (second series), stronger effect = lower value 1.02
active: locus YAL040C, strain CLN3, stronger effect = lower value 1.12 [resistant]
